Counter-ions that a name gives are not always drawn. ± gives the standard deviation of the averaged measurements. Over roughly 1,100 compounds, “day of extracellular matrix detachment from plate” has its median near 16; the lowest 2% begin near 10. Shown is part of a subset that was picked to be rich in the lowest values. Where a SMILES comes first, the peptide text is derived from it. Bridges are numbered along the chain shown (N, C = ends). [ ]: non-standard residue; d: D form. Orn = NCCC[C@H](N)C(=O)O; Mpa = O=C(O)CCS

This assay relates to RDEB dermal fibroblasts EB71. As to the kind of experiment: day of extracellular matrix detachment from plate (days); higher = delayed detachment (less fibrotic matrix). The settings on record: compound concentration: 10 uM.
Take `O=c1sn(-c2cccc3ccccc23)c(=O)n1Cc1ccccc1` [Tideglusib]: the “day of extracellular matrix detachment from plate” value (“day” for short) worked out at 18.7 ± 4.

In the case of `CC1(C)Cc2c(-c3ccccc3)c(-c3ccc(Cl)cc3)c(CC(=O)O)n2C1` [Licofelone], the “day” value was 16.

Take `NC(=O)c1ccc(I)c([N+](=O)[O-])c1` [Iniparib (BSI-201)]: the “day” value turned out to be 12.3 ± 1.1.

In the case of `CC(=O)Nc1ccc(O)cc1` [Acetaminophen], the “day” value is 11.

On to `CC(=O)Nc1ccccc1` [Acetanilide], for which the “day” value turned out to be 10 ± 1.7.

On to `CCOc1ccc(NC(C)=O)cc1` [Phenacetin], for which the “day” value amounted to 12.

Regarding `C=C1[C@H](CO)[C@@H](O)C[C@@H]1n1cnc2c(=O)[nH]c(N)nc21` [Entecavir Hydrate], the “day” value stood at 12.7 ± 2.9.

On to `CCOc1nc2cccc(C(=O)OCc3oc(=O)oc3C)c2n1Cc1ccc(-c2ccccc2-c2noc(=O)[nH]2)cc1` [Azilsartan Medoxomil], for which the “day” value was determined as 19 ± 1.7.

In the case of `CCCCCC(=O)O[C@]1(C(C)=O)CC[C@H]2[C@@H]3CCC4=CC(=O)CC[C@]4(C)[C@H]3CC[C@@]21C` [Hydroxyprogesterone caproate], the “day” value is 20.

Take `C[C@@H]1C[C@H]2[C@@H]3CCC4=CC(=O)C=C[C@]4(C)[C@@]3(Cl)[C@@H](O)C[C@]2(C)[C@@]1(OC(=O)c1ccco1)C(=O)CCl` [Mometasone furoate]: the “day” value is 29.5 ± 7.1.

As for `C[C@H](Cc1cc2c(c(C(N)=O)c1)N(CCCO)CC2)NCCOc1ccccc1OCC(F)(F)F` [Silodosin], the “day” value amounted to 11.

Turning to `CCCC(=O)OCOC(=O)C1=C(C)NC(C)=C(C(=O)OC)C1c1cccc(Cl)c1Cl` (stereo not drawn) [Clevidipine Butyrate], the “day” value is 19.3 ± 6.3.

As to `CC(=O)OCC(=O)[C@H]1CC[C@H]2[C@@H]3CCC4=CC(=O)CC[C@]4(C)[C@H]3CC[C@]12C` [Deoxycorticosterone acetate], the “day” value amounted to 13.

Take `C=C1/C(=C\C=C2/CCC[C@]3(C)[C@@H]([C@H](C)CCCC(C)C)CC[C@@H]23)C[C@@H](O)C[C@@H]1O` [Alfacalcidol]: the “day” value turned out to be 36.

For `CCCCCCCC(=O)N[C@H](CN1CCCC1)[C@H](O)c1ccc2c(c1)OCCO2` [Eliglustat Tartrate], the “day” value was determined as 18.3 ± 7.6.

Turning to `COc1ccc(-c2ccc3cc(C(=O)O)ccc3c2)cc1C12CC3CC(CC(C3)C1)C2` [Adapalene], the “day” value was 16.

Take `Cc1c(F)cc(C(=O)NC2CC2)cc1-c1ccc(C(=O)NCC(C)(C)C)cn1`: the “day” value was determined as 16 ± 1.4.

With `CCCCCCCCCCCCCCCC(=O)O[C@@H]1[C@@H](O)[C@@H](O)[C@@H]([C@H](NC(=O)[C@@H]2C[C@@H](CCC)CN2C)[C@H](C)Cl)O[C@@H]1SC` [Clindamycin palmitate HCl], the “day” value came to 18.

As for `Cc1cn([C@H]2O[C@@H](CO)[C@H](O)[C@H]2F)c(=O)[nH]c1=O` [Clevudine], the “day” value worked out at 15.3 ± 2.3.

For `O=C(O)CCCN1CCC(O[C@@H](c2ccc(Cl)cc2)c2ccccn2)CC1` [Bepotastine Besilate], the “day” value was 18.7 ± 4.

As for `CCOc1ccc(C[C@H]2NC(=O)CCSSC[C@@H](C(=O)N3CCC[C@H]3C(=O)N[C@@H](CCCN)C(=O)NCC(N)=O)NC(=O)[C@H](CC(N)=O)NC(=O)[C@H]([C@@H](C)O)NC(=O)[C@H]([C@@H](C)CC)NC2=O)cc1` [Atosiban Acetate] ([Mpa][dY](Et)ITNCP[Orn]G-NH2; disulfide 1-6), the “day” value was found to be 19 ± 3.

In the case of `C=C1c2cccc(O)c2C(=O)C2=C(O)[C@]3(O)C(=O)C(C(N)=O)=C(O)[C@@H](N(C)C)[C@@H]3[C@@H](O)[C@H]12` [Methacycline HCl], the “day” value was determined as 17 ± 1.7.

Turning to `C[C@]12C=CC(=O)C=C1CC[C@@H]1[C@@H]2C(=O)C[C@@]2(C)[C@H]1CC[C@]2(O)C(=O)CO` [Prednisone], the “day” value amounted to 10.3 ± 1.1.

`C[C@H]1C[C@@H]2[C@H](C(=O)C[C@@]3(C)[C@H]2CC[C@]3(O)C(=O)CO)[C@@]2(C)C=CC(=O)C=C12` [Methylprednisone]: the “day” value turned out to be 18.3 ± 4.

For the molecule `C[C@H]1C[C@H]2[C@@H]3CCC4=CC(=O)C=C[C@]4(C)[C@H]3C(=O)C[C@]2(C)[C@@]1(O)C(=O)CO` [Meprednisone], the “day” value turned out to be 18.3 ± 8.1.

Take `CCOC(=O)C1=C[C@@H](OC(CC)CC)[C@H](NC(C)=O)[C@@H](N)C1` [Oseltamivir Phosphate]: the “day” value turned out to be 20 ± 1.7.

With `OC1(c2ccc(Cl)c(C(F)(F)F)c2)CCN(CCCC(c2ccc(F)cc2)c2ccc(F)cc2)CC1` [Penfluridol], the “day” value is 25.5 ± 5.

Consider `Cc1nc(C)c(Cl)c(O)c1Cl` [Clopidol], for which the “day” value came to 18 ± 1.7.

As to `NC(=O)N1CCC(CC(=O)N2CCC([C@H]3c4ncc(Br)cc4CCc4cc(Cl)cc(Br)c43)CC2)CC1` [Lonafarnib], the “day” value worked out at 25.

As to `CCOC(=O)C1=C(C)NC(C)=C(C(=O)OCC)C1c1ccccc1/C=C/C(=O)OC(C)(C)C` [Lacidipine], the “day” value was found to be 19.3 ± 6.3.

As for `CCC(=O)NCC[C@@H]1CCc2ccc3c(c21)CCO3` [Ramelteon], the “day” value amounted to 9.67 ± 1.1.

Turning to `Cc1ccc(C(=O)c2ccc(CC(=O)O)n2C)cc1` [Tolmetin Sodium], the “day” value came to 19.3 ± 1.1.

Take `COc1nc(C)nc(Cl)c1NC1=NCCN1` [Moxonidine]: the “day” value was determined as 10 ± 1.7.

In the case of `Clc1cccc(Cl)c1NC1=NCCN1` [Clonidine HCl], the “day” value was determined as 11 ± 1.7.

`O=S(=O)(O)CCCS(=O)(=O)O` [Eprodisate (disodium)]: the “day” value is 18.

With `FC(F)(F)c1ccc(/C=C/c2nc(COc3ccc(CCCCn4ccnn4)cc3)co2)cc1` [Mubritinib (TAK 165)], the “day” value was found to be 15.7 ± 6.3.

On to `Cc1nc(C(=O)NCC(=O)O)c(O)c2ccc(Oc3ccccc3)cc12`, for which the “day” value is 23.7 ± 2.3.

In the case of `Nc1nc(=O)c2nc(CNc3ccc(C(=O)N[C@@H](CCC(=O)O)C(=O)O)cc3)cnc2[nH]1` [Folic acid], the “day” value came to 17.

As for `O=C1CCc2ccc(OCCCCN3CCN(c4cccc(Cl)c4Cl)CC3)cc2N1` [Aripiprazole], the “day” value came out at 19.3 ± 6.3.

As for `O=C1CCc2cc(OCCCCc3nnnn3C3CCCCC3)ccc2N1` [Cilostazol], the “day” value was 10.3 ± 1.1.

Turning to `Cn1nnc2c(C(N)=O)ncn2c1=O` [Temozolomide], the “day” value was determined as 9.67 ± 1.1.

As for `Nc1c(CC(=O)O)cccc1C(=O)c1ccc(Br)cc1` [Bromfenac Sodium], the “day” value amounted to 13.

Take `CC1(C)S[C@@H]2[C@H](NC(=O)[C@H](NC(=O)N3CCN(S(C)(=O)=O)C3=O)c3ccccc3)C(=O)N2[C@H]1C(=O)O` [Mezlocillin Sodium]: the “day” value came out at 13.

As for `Cc1cccc(-c2nn3c(c2-c2ccnc4ccc(C(N)=O)cc24)CCC3)n1`, the “day” value is 29.5 ± 9.2.

Turning to `CCN(CCCc1ccccc1)CCCc1ccccc1` [Alverine Citrate], the “day” value is 18.

Take `C=CCc1cc(OC)c(O)c(C(=O)NCCO)c1` [Alibendol]: the “day” value was 15.7 ± 6.3.

For the molecule `Nc1ccc(/N=N/c2ccccc2)c(N)n1` [Phenazopyridine HCl], the “day” value came to 13.

For `C[C@@H](NCCCc1cccc(C(F)(F)F)c1)c1cccc2ccccc12` [Cinacalcet HCl], the “day” value came out at 12.3 ± 1.1.

In the case of `NS(=O)(=O)c1ccc(C(=O)O)cc1` [Carzenide], the “day” value was determined as 12.3 ± 2.3.

For the molecule `CC[C@H](C)C(=O)O[C@H]1C[C@H](O)C=C2C=C[C@H](C)[C@H](CC[C@@H](O)C[C@@H](O)CC(=O)O)[C@H]21` [Pravastatin sodium], the “day” value turned out to be 20 ± 1.7.

Take `O=C(NC(Cc1cc(=O)[nH]c2ccccc12)C(=O)O)c1ccc(Cl)cc1` (stereo not drawn) [Rebamipide]: the “day” value was 15.7 ± 6.3.

As for `CC1(C)[C@@H](OC(=O)CCC(=O)O)CC[C@]2(C)[C@H]3C(=O)C=C4[C@@H]5C[C@@](C)(C(=O)O)CC[C@]5(C)CC[C@@]4(C)[C@]3(C)CC[C@@H]12` [Carbenoxolone Sodium], the “day” value turned out to be 13.

As for `CC[C@H](C)C[C@H](C)CCCCCCCCC(=O)N[C@H]1C[C@@H](O)[C@@H](NCCN)NC(=O)[C@@H]2[C@@H](O)CCN2C(=O)[C@H]([C@H](O)CCN)NC(=O)[C@H]([C@H](O)[C@@H](O)c2ccc(O)cc2)NC(=O)[C@@H]2C[C@@H](O)CN2C(=O)[C@H]([C@@H](C)O)NC1=O` [Caspofungin Acetate], the “day” value is 18.

Regarding `CC(CCc1ccc(O)cc1)NCC(O)c1ccc(O)cc1` (stereo not drawn) [Ractopamine HCl], the “day” value came to 13.

`N#CC[C@H](C1CCCC1)n1cc(-c2ncnc3[nH]ccc23)cn1`: the “day” value came to 16.

Regarding `Cc1cn(-c2cc(NC(=O)c3ccc(C)c(Nc4nccc(-c5cccnc5)n4)c3)cc(C(F)(F)F)c2)cn1` [Nilotinib (AMN-107)], the “day” value was determined as 30.5 ± 6.

Take `O=c1oc2c(O)c(O)cc3c(=O)oc4c(O)c(O)cc1c4c23` [Ellagic acid]: the “day” value stood at 10.3 ± 1.1.

Turning to `CO/N=C(\C(=O)N[C@@H]1C(=O)N2C(C(=O)O)=C(CSc3nnnn3C)CS[C@H]12)c1csc(N)n1` [Cefmenoxime hydrochloride], the “day” value was 18 ± 1.4.

Take `CCN1CCN(C(=O)N[C@@H](C(=O)N[C@@H]2C(=O)N3C(C(=O)O)=C(CSc4nnnn4C)CS[C@H]23)c2ccc(O)cc2)C(=O)C1=O` [Cefoperazone]: the “day” value was determined as 10.3 ± 1.1.

As for `CCN1CCN(C(=O)N[C@@H](C(=O)N[C@@H]2C(=O)N3[C@@H]2SC(C)(C)[C@@H]3C(=O)O)c2ccccc2)C(=O)C1=O` [Piperacillin Sodium], the “day” value turned out to be 13.

`CCCCCCCCCC(=O)N[C@@H](Cc1c[nH]c2ccccc12)C(=O)N[C@H](CC(N)=O)C(=O)N[C@@H](CC(=O)O)C(=O)N[C@@H]1C(=O)NCC(=O)N[C@@H](CCCN)C(=O)N[C@@H](CC(=O)O)C(=O)N[C@H](C)C(=O)N[C@@H](CC(=O)O)C(=O)NCC(=O)N[C@H](CO)C(=O)N[C@@H]([C@H](C)CC(=O)O)C(=O)N[C@@H](CC(=O)c2ccccc2N)C(=O)O[C@@H]1C` [Daptomycin]: the “day” value was 22.

In the case of `NC(=O)[C@@H]1CSSCCC(=O)N[C@@H](CCCCN=C(N)N)C(=O)NCC(=O)N[C@@H](CC(=O)O)C(=O)N[C@@H](Cc2c[nH]c3ccccc23)C(=O)N2CCC[C@H]2C(=O)N1` [Eptifibatide Acetate], the “day” value turned out to be 22.

As to `CC(C)[C@H]1C(=O)N[C@@H](CCCNC(=N)N)C(=O)NCC(=O)N[C@@H](CC(=O)O)C(=O)N[C@H](Cc2ccccc2)C(=O)N1C` [Cilengitide], the “day” value was found to be 6.

The record behind these values is the supplement of paper PMC11018630.
